# Records with an inconclusive call do not appear. Active and inactive are the calls of the source. Rule for the calls: active = hit-call score of the fitted dose curve at least 0.9, where 1 is the maximum; inconclusive = response in the unintended direction; inactive = score below 0.9.
# Key:
# [1] = target: Luciferin 4-monooxygenase (Photinus pyralis) (UniProt P08659); test: CCTE_Simmons_QuantiLum_inhib_2: CCTE's Firefly Luciferase Inhibition Assay, Simmons Lab (AID 2283767)
# Summary of the method: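 Eight test concentrations, 5 nM up to 87.5 uM final, preincubated 30min at 37C in the dark with purified luciferase (0.5% DMSO final). Detection reagent (150uM D-luciferin, 147uM dATP, 75uM CoA, pH 7.8) injected per well before kinetic luminescence read; three replicates.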
# [2] = ACEA_AR_antagonist_AUC_viability: ACEA Biosciences xCELLigence Real-Time Cell Analysis on Androgen Receptor Antagonism for Viability (AID 2283776);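 note: 22Rv1 human prostate cancer cells growing on impedance electrode plates; area under impedance growth curve at 80 h after dosing as viability; hits lower the growth signal relative to DMSO meaning cytotoxicity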
# Summary of the method: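 Viability endpoint from label-free cell-index monitoring: 22Rv1 cultures treated with an eight-point 1:4 dilution series starting at 100 uM final, AUC at 80 h fitted against DMSO.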
# AR (gene 367) [3] = target: AR (gene 367) (UniProt P10275); test: ACEA_AR_agonist_80hr: ACEA Biosciences xCELLigence Real-Time Cell Analysis on Androgen Receptor Agonism for Proliferation (AID 2283783);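 note: hits increase impedance growth signal above DMSO baseline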
# AR (gene 367), sequence (P10275 whole entry, looked up): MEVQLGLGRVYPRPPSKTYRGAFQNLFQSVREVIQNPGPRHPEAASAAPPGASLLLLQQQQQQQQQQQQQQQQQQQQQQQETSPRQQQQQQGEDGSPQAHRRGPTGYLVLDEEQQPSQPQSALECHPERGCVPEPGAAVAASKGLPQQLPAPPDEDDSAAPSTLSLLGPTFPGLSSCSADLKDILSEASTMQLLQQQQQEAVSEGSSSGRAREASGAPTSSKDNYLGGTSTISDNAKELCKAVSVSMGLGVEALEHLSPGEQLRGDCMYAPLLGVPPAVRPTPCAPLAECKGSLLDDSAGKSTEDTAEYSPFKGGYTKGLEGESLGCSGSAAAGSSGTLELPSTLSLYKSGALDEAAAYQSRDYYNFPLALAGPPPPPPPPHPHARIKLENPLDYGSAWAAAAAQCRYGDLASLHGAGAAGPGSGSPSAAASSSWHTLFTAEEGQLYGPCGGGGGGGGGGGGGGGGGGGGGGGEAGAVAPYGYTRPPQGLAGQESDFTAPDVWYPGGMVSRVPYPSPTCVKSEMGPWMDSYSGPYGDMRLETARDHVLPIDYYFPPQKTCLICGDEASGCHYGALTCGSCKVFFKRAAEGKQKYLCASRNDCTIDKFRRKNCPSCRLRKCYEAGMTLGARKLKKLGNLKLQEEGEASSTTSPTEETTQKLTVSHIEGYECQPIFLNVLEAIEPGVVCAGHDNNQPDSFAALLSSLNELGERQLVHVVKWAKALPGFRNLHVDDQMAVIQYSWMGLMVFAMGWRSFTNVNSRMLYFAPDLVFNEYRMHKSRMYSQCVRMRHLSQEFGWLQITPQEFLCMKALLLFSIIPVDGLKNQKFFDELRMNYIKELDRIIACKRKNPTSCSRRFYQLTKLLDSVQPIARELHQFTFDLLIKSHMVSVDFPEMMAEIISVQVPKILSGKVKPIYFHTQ
# Summary of the method: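 Real-time cell-growth kinetics were recorded by electrode impedance in 22Rv1 cells exposed to test chemicals up to 100 uM final; the 80 h timepoint served as the readout, fitted upward relative to DMSO controls, in biological duplicate.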
# AR (gene 367) [4] = target: AR (gene 367) (UniProt P10275); test: ACEA_AR_antagonist_80hr: ACEA Biosciences xCELLigence Real-Time Cell Analysis on Androgen Receptor Antagonism for Proliferation (AID 2283787);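 note: 22Rv1 human prostate cancer cells with growth followed by electrical impedance; hits lower the impedance growth signal relative to DMSO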
# Summary of the method: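 Using 22Rv1 cells held in assay medium, we dosed compounds (100 uM maximum final, 1:4 serial, eight points, 0.5% DMSO at top) and recorded cell-electrode impedance; the 80 hr timepoint was analyzed against DMSO.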
# [5] = ACEA_AR_agonist_AUC_viability: ACEA Biosciences xCELLigence Real-Time Cell Analysis on Androgen Receptor Agonism for Viability (AID 2283775);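 for AC50: viability read 80 hours after compound addition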
# Summary of the method: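 22Rv1 cells; impedance growth kinetics; 8-pt 1:4 dilutions from 100 uM top final, ≤0.5% DMSO; n = 2; 80 h read; AUC viability, loss-of-signal vs DMSO.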
# [6] = STM_H9_NormalizedViability: Cytotoxicity Assessment at 120 hours in the Stemina devTOX quickPredict H9 human embryonic stem cell (hESC)-based Assay (AID 2283784)
# Summary of the method: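 Viability endpoint: background-corrected CellTiter-Fluor RFU expressed relative to the 0.1% DMSO mean on each plate. Undifferentiated H9 cells were treated with daily re-dosing and media change, and loss of signal was fitted.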
# [7] = ACEA_ER_AUC_viability: ACEA Biosciences xCELLigence Real-Time Cell Analysis on Estrogen Receptor Agonism for Viability (AID 2283782);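 note: hit means loss of impedance signal meaning reduced cell growth or viability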
# Summary of the method: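 Continuous-exposure impedance cell analysis uses T-47D cells in charcoal-stripped serum, eight 1:4 dilutions topping at 100 uM final, biological duplicate. Area under the growth curve at 80 h is fitted against DMSO baseline.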
# Luciferin 4-monooxygenase (Photinus pyralis), sequence (P08659 whole entry, looked up): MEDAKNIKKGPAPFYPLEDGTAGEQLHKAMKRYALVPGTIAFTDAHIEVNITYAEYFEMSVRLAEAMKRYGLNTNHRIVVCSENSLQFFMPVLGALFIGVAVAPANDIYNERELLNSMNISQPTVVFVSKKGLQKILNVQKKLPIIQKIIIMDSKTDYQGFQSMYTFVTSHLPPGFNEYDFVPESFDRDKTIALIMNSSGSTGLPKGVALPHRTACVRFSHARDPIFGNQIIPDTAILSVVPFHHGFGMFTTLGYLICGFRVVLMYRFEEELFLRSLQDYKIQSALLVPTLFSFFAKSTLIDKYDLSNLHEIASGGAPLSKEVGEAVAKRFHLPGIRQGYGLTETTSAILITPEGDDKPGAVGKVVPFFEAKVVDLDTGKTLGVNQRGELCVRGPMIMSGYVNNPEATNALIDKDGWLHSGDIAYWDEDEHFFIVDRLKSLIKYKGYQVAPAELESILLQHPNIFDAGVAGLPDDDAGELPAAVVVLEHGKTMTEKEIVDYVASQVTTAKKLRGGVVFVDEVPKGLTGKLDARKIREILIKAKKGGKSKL
smiles,measurement,setting,value
CCCN(C1CCN(C(=O)C2CCNCC2)CC1)[C@@H]1CCc2ccc(OC)cc2C1,outcome,[1],inactive
same,AC50,[2],50 µM (active)
same,outcome,AR (gene 367) [3],inactive
same,AC50,AR (gene 367) [4],63.9 µM (active)
O=C(O)c1cccc(N(Cc2cccnc2)c2ccc(OC(F)F)c(OC(F)F)c2)c1,outcome,[1],inactive
same,AC50,[2],76.9 µM (active)
same,AC50,AR (gene 367) [3],10.5 µM (active)
same,AC50,AR (gene 367) [4],77.6 µM (active)
CC/C(=C\C(=N/O)C(N)=O)C(C)[N+](=O)[O-] (stereo unspecified),outcome,[1],inactive
same,outcome,[5],inactive
same,AC50,[2],74.2 µM (active)
NC(=O)NO,outcome,[1],inactive
same,outcome,[5],inactive
same,outcome,[2],inactive
same,AC50,[6],341 µM (active)
CCC(C)(C)C(=O)O[C@H]1C[C@@H](C)C=C2C=C[C@H](C)[C@H](CC[C@@H]3C[C@@H](O)CC(=O)O3)[C@H]21,outcome,[1],inactive
same,AC50,[2],32.1 µM (active)
same,AC50,[7],30.5 µM (active)
same,outcome,[6],inactive
Cc1[nH]cnc1C[C@H]1CCc2c(C)c3ccccc3n2C1=O,outcome,[1],inactive
same,AC50,[5],44.5 µM (active)
same,AC50,[2],50.1 µM (active)
O=c1n(CC2CO2)c(=O)n(CC2CO2)c(=O)n1CC1CO1 (stereo unspecified),outcome,[1],inactive
same,AC50,[5],0.571 µM (active)
same,AC50,[2],1.02 µM (active)
same,AC50,[6],1.06 µM (active)
